Measured potencies and affinities stand elsewhere. A number with no mark means an inactive call. How the calls were made is not given here.
Test: OV-90 cell viability loss – plate reader, dry powder, SA8, PAX8 inhibitor project, dose response (AID 743149)
Conditions: OV-90 ovarian cancer cells; series mostly up to 35 µM; activity change, negative = cytotoxicity: at the top concentration

SMILES	activity change, negative = cytotoxicity
Cc1ccccc1OCC(=O)Nc1cccc(C(=O)O)c1	22.8% [at 50 µM]
N#C[C@H]1[C@@H](c2ccc(C#Cc3cccc(F)c3)cc2)[C@@H](CO)N1C(=O)C1CCCC1	10.2%
COc1ccc(S(=O)(=O)Nc2ccc3c(c2)CC(=O)N([C@@H](C)CO)C[C@@H](C)[C@@H](CN(C)Cc2ccc(-c4ccccc4)cc2)O3)cc1	-6.31%
COc1cccc(C#Cc2ccc([C@H]3[C@@H](CO)N(C(=O)C4CCCC4)[C@H]3C#N)cc2)c1	-21.9%
O=C(C[C@H]1CC[C@H]2[C@@H](COC[C@@H](O)CN2S(=O)(=O)c2cccc(Cl)c2)O1)Nc1ccc(-c2ccccc2)cc1	-8.29%
O=C1/C(=C/c2ccccc2F)SC(=S)N1CC(=O)N1CCCCC1c1cccnc1 (stereo unspecified)	-23% [at 50 µM]
N#C[C@H]1[C@@H](c2ccc(C3=CCCC3)cc2)[C@@H](CO)N1C(=O)NC1CCCCC1	6.36%
C[C@@H]1CN([C@H](C)CO)C(=O)CCCn2cc(nn2)CO[C@H]1CN(C)C(=O)Nc1ccc(-c2cccs2)cc1	18%
COCC(=O)N1[C@H](CO)[C@H](c2ccc(-c3cccnc3)cc2)[C@@H]1C#N	13.5%
O=C1/C(=C/c2cccc(Br)c2)SC(=S)N1CCC(=O)N(CCO)c1ccccc1	-27% [at 50 µM]
C[C@H](CO)N1C[C@H](C)[C@@H](CN(C)S(=O)(=O)c2ccc(Cl)cc2)OCCCC[C@H](C)Oc2ccc(NS(=O)(=O)c3ccccc3)cc2C1=O	-43.1%
O=C(CN1C(=O)c2ccccc2S1(=O)=O)c1ccccc1Cl	3.21% [at 50 µM]
CCCC#Cc1ccc([C@@H]2[C@@H](C#N)N(S(=O)(=O)c3cccc(F)c3)[C@H]2CO)cc1	2.97%
N#C[C@@H]1[C@@H](c2ccc(C3=CCCCC3)cc2)[C@@H](CO)N1C(=O)NC1CCCCC1	6.88%
O=C(NCCc1ccccc1)c1ccc2c(c1)OCCCO2	-8.48% [at 50 µM]
C[C@H](CO)N1C[C@H](C)[C@@H](CN(C)Cc2ccc(-c3ccccc3)cc2)Oc2ccc(NS(=O)(=O)c3ccccc3)cc2CC1=O	-47.5%

SMILES	activity change, negative = cytotoxicity
COc1cccc(C#Cc2ccc([C@@H]3[C@@H](C#N)N(C(=O)C4CCCCC4)[C@H]3CO)cc2)c1	-11.9%
C[C@H](CO)N1C[C@H](C)[C@H](CN(C)C(=O)Nc2ccc(-c3cccs3)cc2)OCc2cnnn2CCCC1=O	24.2%
O=C1/C(=C/c2ccccc2)SC(=S)N1CC(=O)N1CCCCC1c1cccnc1 (stereo unspecified)	36.8% [at 50 µM]
C[C@H](CO)N1C[C@H](C)[C@@H](CN(C)S(=O)(=O)c2ccc(-c3ccccc3)cc2)OCc2cn(nn2)CCCC1=O	14.8%
C[C@@H]1CN([C@H](C)CO)C(=O)CCCn2nncc2CO[C@H]1CN(C)Cc1ccc(Oc2ccccc2)cc1	-0.398%
CCCC#Cc1ccc([C@H]2[C@@H](CO)N(C(=O)C3CCCCC3)[C@H]2C#N)cc1	-38.6%
CCN(CC(=O)Nc1c(F)cccc1F)C(=O)c1cc(S(=O)(=O)N(C)C)ccc1N1CCCC1	8.98% [at 50 µM]
COc1ccccc1C#Cc1ccc([C@@H]2[C@@H](C#N)N(C(=O)C3CCCCC3)[C@H]2CO)cc1	-6.03%
O=C(CN1C(=O)c2ccccc2S1(=O)=O)c1ccc(Cl)cc1Cl	31.7% [at 50 µM]
N#C[C@@H]1[C@H](c2ccc(C#CC3CCCC3)cc2)[C@H](CO)N1C(=O)Nc1ccc(F)cc1	-2.68%
N#C[C@@H]1[C@@H](c2ccc(C#Cc3ccccc3F)cc2)[C@H](CO)N1C(=O)C1CCCCC1	-43.7%
C[C@H](CO)N1C[C@H](C)[C@@H](CN(C)Cc2ccc(-c3ccccc3)cc2)Oc2ccc(NC(=O)C3CC3)cc2CC1=O	1.99%
Cc1ccc(S(=O)(=O)Nc2ccc3c(c2)C(=O)N([C@H](C)CO)C[C@@H](C)[C@H](CN(C)Cc2ccc(C(F)(F)F)cc2)OCCCC[C@H](C)O3)cc1	-30.4%
O=C(Nc1ccc(OCC(F)(F)C(F)F)c(C(F)(F)F)c1)c1ccccc1O	14.1% [at 50 µM]
COc1cccc(C#Cc2ccc([C@@H]3[C@H](C#N)N(C(=O)c4ccccn4)[C@H]3CO)cc2)c1	-24.5%
